# Source: PubChem BioAssay AID743149 (Broad Institute, 2013)
# Entries with a potency or affinity are not part of this list. Unmarked numbers belong to inactive results. The rule behind the calls is not given here.
# Experiment: OV-90 cell viability loss – plate reader, dry powder, SA8, PAX8 inhibitor project, dose response (AID 743149)
# Conditions: OV-90 ovarian cancer cells; series mostly up to 35 µM; activity change, negative = cytotoxicity: at the top concentration
row,Compound,"activity change, negative = cytotoxicity"
1,CCN(CC(=O)Nc1c(F)cccc1F)C(=O)c1cc(S(=O)(=O)N(C)C)ccc1N1CCCC1,8.98% [at 50 µM]
2,C[C@H](CO)N1C[C@H](C)[C@@H](CN(C)Cc2ccc(-c3ccccc3)cc2)Oc2ccc(NC(=O)C3CC3)cc2CC1=O,1.99%
3,O=C1/C(=C/c2cccc(Br)c2)SC(=S)N1CCC(=O)N(CCO)c1ccccc1,-27% [at 50 µM]
4,COc1cccc(C#Cc2ccc([C@@H]3[C@H](C#N)N(C(=O)c4ccccn4)[C@H]3CO)cc2)c1,-24.5%
5,C[C@@H]1CN([C@H](C)CO)C(=O)CCCn2nncc2CO[C@H]1CN(C)Cc1ccc(Oc2ccccc2)cc1,-0.398%
6,C[C@H](CO)N1C[C@H](C)[C@@H](CN(C)S(=O)(=O)c2ccc(Cl)cc2)OCCCC[C@H](C)Oc2ccc(NS(=O)(=O)c3ccccc3)cc2C1=O,-43.1%
7,O=C(CN1C(=O)c2ccccc2S1(=O)=O)c1ccc(Cl)cc1Cl,31.7% [at 50 µM]
8,Cc1ccc(S(=O)(=O)Nc2ccc3c(c2)C(=O)N([C@H](C)CO)C[C@@H](C)[C@H](CN(C)Cc2ccc(C(F)(F)F)cc2)OCCCC[C@H](C)O3)cc1,-30.4%
9,Cc1ccccc1OCC(=O)Nc1cccc(C(=O)O)c1,22.8% [at 50 µM]
10,O=C(Nc1ccc(OCC(F)(F)C(F)F)c(C(F)(F)F)c1)c1ccccc1O,14.1% [at 50 µM]
11,C[C@H](CO)N1C[C@H](C)[C@@H](CN(C)Cc2ccc(-c3ccccc3)cc2)Oc2ccc(NS(=O)(=O)c3ccccc3)cc2CC1=O,-47.5%
12,COc1cccc(C#Cc2ccc([C@@H]3[C@@H](C#N)N(C(=O)C4CCCCC4)[C@H]3CO)cc2)c1,-11.9%
